Assay results: PubChem BioAssay (Tox21)
Results filed as inconclusive are left out. A call without a number means that no potency is given here. Activity calls are given as the source filed them. Calls come from the whole dose curve; as a rule, active = well fitted activation curve with a large enough effect in the repeat runs; inconclusive = weak or mixed curves; inactive = no such curve, though single readings can be large or run the other way.
Potency is the fitted concentration of half-maximal effect.

These compounds were tested against Nuclear receptor subfamily 1 group I member 2 (Homo sapiens) (UniProt O75469) (assay: Human pregnane X receptor (PXR) small molecule agonists, qHTS assay (AID 1346982; note: nearly all actives have a fitted effect of over 35% in size)). Settings: PXR-Luc HepG2, CYP3A4 luciferase reporter, 24 h; series mostly up to 92.4 µM.
Sequence of Nuclear receptor subfamily 1 group I member 2 (Homo sapiens) (O75469 whole entry, looked up): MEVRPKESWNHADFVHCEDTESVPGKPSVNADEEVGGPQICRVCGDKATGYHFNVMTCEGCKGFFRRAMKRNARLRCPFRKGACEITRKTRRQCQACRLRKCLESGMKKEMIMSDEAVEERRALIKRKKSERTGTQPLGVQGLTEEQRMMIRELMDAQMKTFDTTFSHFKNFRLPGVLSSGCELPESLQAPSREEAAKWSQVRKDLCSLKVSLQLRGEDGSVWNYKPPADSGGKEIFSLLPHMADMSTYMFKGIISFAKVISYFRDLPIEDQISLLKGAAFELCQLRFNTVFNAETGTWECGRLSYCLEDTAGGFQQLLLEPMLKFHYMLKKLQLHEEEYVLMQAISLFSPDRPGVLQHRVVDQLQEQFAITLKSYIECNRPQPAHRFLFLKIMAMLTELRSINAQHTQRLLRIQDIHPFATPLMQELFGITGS
Excerpt: National Center for Advancing Translational Sciences [NCATS]
NIH Chemical Genomics Center [NCGC]
U.S. Environmental Protection Agency [EPA]
National Institutes of Environmental Health Sciences [NIEHS]
National Toxicology Program [NTP]
The human pregnane X receptor (hPXR) regulates the expression of several drug metabolizing enzymes and induction of these proteins is a major mechanism for developing drug resistance in cancer. One such key enzyme catalyzing the drug metabolism is cytochrome P450 3A4 (CYP3A4). Changes in CYP3A4 expression affect drug metabolism, thereby reducing the therapeutic efficacy and altering toxicological response to a drug and which finally causes adverse drug interaction. To screen Tox21 libraries for compounds that activate hPXR-mediated CYP3A4 gene expression, PXR-Luc HepG2 cells were used.
PXR-Luc HepG2 cells were dispensed at 2,000 per well in 5uL of assay medium containing 5% charcoal-stripped FBS into white solid bottom 1536-well plates (Corning Life Sciences, Corning, NY) using a Multidrop Combi (Thermo Scientific, Waltham, MA) dispenser. The assay plates were incubated at 37 C and 5% CO2 for 5hr, and then 23nL of compounds dissolved in DMSO and positive control were transferred using a Pintool station (Wako, San Diego, CA). The assay plates were incubated at 37C and 5% CO2 for 24hr. For luciferase read, 4uL of ONE-Glo reagent (Promega Corporation, Madison, WI) was added to each well of the assay plates using Flying Reagent Dispenser (FRD, Aurora Discovery, San Diego, CA) and incubated the assay plates at room temperature for 30min. The luminescence signal was quantified using a ViewLux plate reader (Perkin Elmer, Shelton, CT).
In the case of CCN(CC)CCOC(=O)C(c1ccccc1)C1CCCCC1 (stereo not given), the Potency is reported as 13.3 µM (active). COc1ccnc(CS(=O)c2nc3ccc(OC(F)F)cc3[nH]2)c1OC (stereo not given) was tested, and the Potency was “inactive”. C=CC1CC2C=CC1C2 (stereo not given) was tested, and the Potency was “inactive”. With COc1ccc2cccc(CCNC(C)=O)c2c1 the Potency was “inactive”. With CCCCNc1ccc(C(=O)OCCOCCOCCOCCOCCOCCOCCOCCOCCOC)cc1 the Potency was “inactive”. With Brc1c2ccccc2c(Br)c2ccccc12 the activation was 1.22% [at 8.39 µM] (inactive). For CN(C)C(=O)NC1(c2ccccc2)CCN(CC[C@@]2(c3ccc(F)c(F)c3)CN(C(=O)c3ccccc3)CCO2)CC1, the Potency was 8.02 µM (active). With CCN(CC)c1ccc(C(=C2C=CC(=[N+](CC)CC)C=C2)c2cc(S(=O)(=O)O)ccc2S(=O)(=O)[O-])cc1 the Potency was “inactive”. With Cc1cccc(C)c1OCC(=O)N[C@@H](Cc1ccccc1)[C@@H](O)C[C@H](Cc1ccccc1)NC(=O)[C@H](C(C)C)N1CCCNC1=O the Potency was 29.8 µM (active). In the case of Nc1cccc(S(=O)(=O)c2cccc(N)c2)c1, the Potency is reported as “inactive”. For COC(C)OC, the Potency was “inactive”. In the case of CC(=O)[O][Al][O]C(C)=O, the Potency is reported as “inactive”. O=C(O)c1ccco1 was tested, and the Potency was “inactive”. With Cc1oc2c(NC(=O)c3c(Cl)cccc3Cl)cccc2c1C(C)(C)O the Potency was 1.09 µM (active). C/C=C(/C(=C/C)c1ccc(OC(C)=O)cc1)c1ccc(OC(C)=O)cc1 was tested, and the Potency was “inactive”. In the case of CCO[C@H](Cc1ccc(OCCc2ccc(OS(C)(=O)=O)cc2)cc1)C(=O)O, the Potency is reported as “inactive”. CCCCC/C=C\C/C=C\CCCCCCCC(=O)NC(C)c1ccccc1 (stereo not given) was tested, and the Potency was 21.1 µM (active). COS(=O)(=O)C(F)(F)F was tested, and the Potency was “inactive”. With OC(C#CCN1CCCC1)(c1ccccc1)c1ccccc1 the Potency was 23.7 µM (active). With NCC(=O)CCC(=O)O the Potency was “inactive”. CN1C[C@H]2c3ccccc3Oc3ccc(Cl)cc3[C@@H]2C1 was tested, and the Potency was “inactive”. In the case of Nc1ccc(S(=O)(=O)Nc2ccccc2)cc1, the Potency is reported as “inactive”. With C[C@@H]1C[C@H]2[C@@H]3CCC4=CC(=O)C=C[C@]4(C)[C@@]3(F)[C@@H](O)C[C@]2(C)[C@@]1(O)C(=O)COC(=O)c1ccncc1 the Potency was 1.33 µM (active). In the case of O=C1CCC(=O)O1, the Potency is reported as “inactive”. For CCOC(=O)C(=O)CCc1ccccc1, the Potency was “inactive”. For CCOC(=O)NCCOc1ccc(Oc2ccccc2)cc1, the Potency was 21.7 µM (active). In the case of CCOC(=O)C(F)(F)F, the Potency is reported as “inactive”. In the case of O=C(O)c1ccc(S(=O)(=O)O)cc1C(=O)O, the Potency is reported as “inactive”. With CCCCCCCN the Potency was “inactive”. For CC(=O)OC[C@H]1O[C@@H](n2ncc(=O)[nH]c2=O)[C@H](OC(C)=O)[C@@H]1OC(C)=O, the Potency was “inactive”. In the case of CC(=O)NO, the Potency is reported as “inactive”. In the case of CCOC(=O)COC(=O)c1cc(Oc2ccc(C(F)(F)F)cc2Cl)ccc1[N+](=O)[O-], the Potency is reported as 30.6 µM (active). With O=C(O)C(S)C(S)C(=O)O (stereo not given) the Potency was “inactive”. For OC(CN1CCC(Cc2ccc(F)cc2)CC1)c1ccc(Cl)cc1 (stereo not given), the Potency was “inactive”. For CNCCCCOc1ccccc1Cc1ccccc1, the Potency was “inactive”. Nc1cccc([N+](=O)[O-])c1 was tested, and the Potency was “inactive”. With O=C(O)CC(=O)C(=O)O the Potency was 48.7 µM (active). Nc1ccc([N+](=O)[O-])c(C(F)(F)F)c1 was tested, and the Potency was “inactive”. In the case of CCCCC(=O)OCC(=O)[C@H]1[C@H](C)C[C@H]2[C@@H]3C[C@H](F)C4=CC(=O)C=C[C@]4(C)[C@@]3(F)[C@@H](O)C[C@@]21C, the Potency is reported as 9.44 µM (active). With CC(=O)c1ccc2c(c1)N(CCCN(C)C)c1ccccc1S2 the Potency was “inactive”.
